Structures are written as SMILES. In all, about 290,000 compounds went through this assay and about 3,300 (1.1%) were called active. Shown is part of a subset that was picked to be rich in actives. Values without a mark were called inactive. No stated cut-off is given here; in the data, active means binding response below about 67% or above about 130%; inconclusive means no clear call, values can overlap the other calls; inactive means in between.

In PubChem BioAssay AID1531 (NMMLSC, 2009) one finds binding response (% of control) data, which are given here for 93 molecules.

The assay has as its target Mitogen-activated protein kinase kinase kinase 2 (Homo sapiens) (UniProt Q9Y2U5). Put plainly: modulators of MEK5 binding to wildtype MEKK2, primary screen, biochemical, multiplex bead flow cytometry, Alexa488-MEK5 (AID 1531). The settings on record: Alexa488-MEK5 binding to MEKK2 WT, at 10 µM, actives lie on both sides.
`CC(C)c1nc2cc(C(=O)NC(C)c3cnn(C)c3)ccc2o1` (stereo not drawn): the binding response (% of control) was 104%.

With `Cc1c(C)c(C)c(S(=O)(=O)N2CCC3(CC2)OCCO3)c(C)c1C`, the binding response (% of control) was 108%.

In the case of `COc1ccc(NC(=O)C/C(C)=N/NC(=O)c2cnccn2)cc1Cl`, the binding response (% of control) is 96%.

As for `O=C(NC1CCN(Cc2ccccc2)CC1)c1c(F)cccc1F`, the binding response (% of control) was 113%.

Regarding `O=C(COc1cc2oc(=O)c3c(c2cc1Cl)CCC3)NCCCN1CCOCC1`, the binding response (% of control) is 100%.

Take `CCN(CC)CCn1cnc2c1c(=O)[nH]c(=O)n2Cc1ccccc1`: the binding response (% of control) was 104%.

As to `COc1cc(NC(=O)NCC2CCN(Cc3ccc(C)cc3)CC2)cc(OC)c1OC`, the binding response (% of control) was 113%.

As to `Cc1ccc(CNC(=O)c2ccc3c(c2)S(=O)(=O)c2ccccc2C3=O)cc1`, the binding response (% of control) was 111%.

With `CN1CCC(=O)N([C@H](CO)Cc2ccccc2)CC1`, the binding response (% of control) is 97%.

Consider `COc1ccc(CN2CC[C@H]3C=CC[C@@H](C(=O)N4CCOCC4)[C@H]3C2=O)cc1OC`, for which the binding response (% of control) was 99%.

With `Cc1c(CCOC(=O)c2cc([N+](=O)[O-])ccc2Cl)sc[n+]1CCCCS(=O)(=O)[O-]`, the binding response (% of control) was 97%.

Turning to `C#CCOCCOCCOCCNc1nc(N2CCN(C(=O)C(Cc3ccc(O)cc3)n3cc(C(N)CC(C)C)nn3)CC2)nc(N2CCN(C(=O)C(Cc3ccc(O)cc3)n3cc(C(N)C(C)CC)nn3)CC2)n1` (stereo not drawn), the binding response (% of control) is 147% (active).

As to `C=CCOc1ccccc1NC(=O)CN1C(=O)CNC1=O`, the binding response (% of control) was 106%.

For `Fc1ccc(-c2ccc(CNCc3ccccn3)o2)cc1Cl`, the binding response (% of control) is 140% (active).

For the molecule `O=C(CSc1nc(Nc2ccccc2)nc(N2CCOCC2)n1)Nc1cc(Cl)ccc1O`, the binding response (% of control) is 99%.

On to `COc1ccc(C#Cc2c(-c3ccc(OC)cc3)oc3ccc(-c4ccc5c(c4)OCO5)cc23)cc1`, for which the binding response (% of control) was 96%.

Regarding `CCn1c(CC(=O)Nc2ccccc2)nnc1SCC(=O)N1CCOCC1`, the binding response (% of control) was 96%.

Regarding `CCCn1c(=N)n(CC(=O)c2ccc(Cl)c(Cl)c2)c2ccccc21`, the binding response (% of control) is 139% (active).

Consider `COc1cc(C(=O)NCCOC(=O)c2cccc(N(C)C)c2)cc(OC)c1OC`, for which the binding response (% of control) is 96%.

Take `O=C(Nc1ccccc1[N+](=O)[O-])C1C(c2ccccc2)=C1c1ccccc1`: the binding response (% of control) was 97%.

In the case of `COc1ccc(OCCCCN2CCC(C)CC2)cc1`, the binding response (% of control) is 106%.

Turning to `Cc1cc(OCC(=O)NCC(O)c2ccccc2)c2c(C)c(C)c(=O)oc2c1` (stereo not drawn), the binding response (% of control) is 100%.

`CCCOc1ccc(C(=O)NCCc2ccccc2)cc1`: the binding response (% of control) was 94%.

`COC(=O)C1=C[C@@H](C(=O)OC)[C@@H]2C3=C(C(=O)[C@]2(C)NC(=O)c2ccccc2)[C@H](C)n2c(=O)n(C)c(=O)n2[C@@H]3C1`: the binding response (% of control) is 102%.

Take `O=C1CC(N2CCN(c3ccc(F)cc3)CC2)C(=O)N1c1ccccc1` (stereo not drawn): the binding response (% of control) was 101%.

`O=C(Cc1cccs1)Nc1cccc(-c2nc3ccccc3[nH]2)c1`: the binding response (% of control) is 95%.

Take `Cc1cccc(C(=O)N2CCN(S(=O)(=O)N3CCCCC3)CC2)c1`: the binding response (% of control) was 108%.

As for `Cc1ccc(CN(CC(=O)NC2CCCCC2)C(=O)c2csnn2)cc1`, the binding response (% of control) is 104%.

Turning to `CCOC(=O)C1CCN(C(=O)Cn2nc(C)c3c(C)n(-c4ccccc4)nc3c2=O)CC1`, the binding response (% of control) is 101%.

`Cc1cccc(-c2nc3ccc(C(=O)NCCN4CCN(C)CC4)cc3nc2-c2cccc(C)c2)c1`: the binding response (% of control) was 156% (active).

Take `Cc1cccc(C)c1NC(=O)COC(=O)c1ccccc1O`: the binding response (% of control) was 97%.

Regarding `COc1ccc(C(=O)Nc2ccnn2C2CCN(Cc3ccncc3)CC2)cc1`, the binding response (% of control) was 101%.

Turning to `O=C(NCCCN1CCCCCC1)c1ccc(N2CCCC2=O)cc1`, the binding response (% of control) was 193% (active).

As for `Cc1ccc(S(=O)(=O)NC2CCCCCC2)cc1C(N)=O`, the binding response (% of control) is 99%.

On to `CCc1ccc(NC(=O)Nc2ccncc2)cc1`, for which the binding response (% of control) is 107%.

For `Cc1ccc(S(=O)(=O)N(C)CC(=O)NCCc2c[nH]c3ccccc23)cc1`, the binding response (% of control) is 107%.

Take `COC(=O)c1c(NC(=O)COc2ccc(Cl)cc2Cl)sc2c1CC(C)(C)NC2(C)C`: the binding response (% of control) is 147% (active).

On to `CN(C)CCCn1c(SCc2ccc(Cl)cc2)nnc1-c1ccncc1`, for which the binding response (% of control) was 109%.

Take `CC1(C)C=Cc2c(ccc3c2OC[C@@H](c2ccc(O)cc2O)C3)O1`: the binding response (% of control) is 107%.

Take `CC(C)(C)n1nnnc1C(c1ccccc1F)N1CCN(C(=O)c2ccco2)CC1` (stereo not drawn): the binding response (% of control) is 99%.

With `CCOc1ccccc1N1CCN(C(=S)Nc2ccc(S(N)(=O)=O)cc2)CC1`, the binding response (% of control) is 102%.

Turning to `COc1ccc(-c2noc(CNC(=O)C(C)Oc3ccccc3)n2)cc1` (stereo not drawn), the binding response (% of control) was 98%.

`COc1cccc(/C=N/Nc2ncc(C(F)(F)F)cc2Cl)c1O`: the binding response (% of control) was 96%.

As to `N=c1c2c(-c3ccccc3)c(-c3ccccc3)oc2ncn1Cc1ccco1`, the binding response (% of control) was 92%.

In the case of `COc1ccc(Cl)cc1NC(=O)NCC1CCN(Cc2ccccc2F)CC1`, the binding response (% of control) was 118%.

Take `COC(=O)c1ccc(C(=O)OC)c(NC(=S)N2CCN(c3ccc(F)cc3)CC2)c1`: the binding response (% of control) was 98%.

Consider `COc1ccc(OCC(=O)NNC(=O)c2cccc(C)c2)cc1`, for which the binding response (% of control) is 93%.

Take `CCN(CC)CCOc1ccc2c(c1)C(=NNC(=O)c1ccccn1)c1cc(OCCN(CC)CC)ccc1-2`: the binding response (% of control) was 191% (active).

As to `O=C(NCCc1c[nH]c2ccccc12)C1CCN(Cc2ccc(Br)cc2)CC1`, the binding response (% of control) was 125%.

As to `CCOc1ccc(N(CC(=O)NCCc2ccc(F)cc2)S(=O)(=O)c2ccccc2)cc1`, the binding response (% of control) was 96%.

Regarding `Cc1ccc(CC2CC(=O)N(c3cc(C)ccc3C)C2=O)cc1` (stereo not drawn), the binding response (% of control) was 101%.

`Cc1cc(C)n(CCNS(=O)(=O)c2ccc(Cl)cc2)n1`: the binding response (% of control) was 103%.

In the case of `Cc1ccc(-c2nn(-c3ccccc3)cc2CN(Cc2ccccc2)C(=O)CCC(=O)O)o1`, the binding response (% of control) was 97%.

As to `O=C(Nc1ccccc1)c1ccc2c(c1)OCCCO2`, the binding response (% of control) was 105%.

Regarding `O=C(CNC(=O)OCc1ccccc1)NC1CCCCNC1=O` (stereo not drawn), the binding response (% of control) was 100%.

On to `O=C1/C(=C\c2ccsc2)NC(=S)N1c1ccccc1`, for which the binding response (% of control) was 87%.

In the case of `CCOC(=O)c1cc2c(ccn2C)n1CC(=O)N1CCC(C)CC1`, the binding response (% of control) was 110%.

Take `Cc1cccc(C)c1NC(=O)C1(C)c2cccc[n+]2CC(=O)N1Cc1cccs1` (stereo not drawn): the binding response (% of control) was -5% (active).

Turning to `COCC(C)NC(=O)COc1nncc2ccccc12` (stereo not drawn), the binding response (% of control) is 40% [inhibitor] (active).

On to `FC(F)(F)c1cccc(Nc2ncnc3ccccc23)c1`, for which the binding response (% of control) was 103%.

Regarding `CCC(C)OC(=O)C(C)Oc1ccc(-c2ccccc2)cc1` (stereo not drawn), the binding response (% of control) was 2% [inhibitor] (active).

As for `CCOc1cc(/C=C/c2nc3ccccc3c(=O)[nH]2)cc(Br)c1OC`, the binding response (% of control) is 98%.

With `Cc1cccc(N(C(=O)c2sc(C)nc2C)C(C(=O)NCC2CCCO2)c2ccccc2)c1` (stereo not drawn), the binding response (% of control) was 106%.

On to `Cc1ccc(NC(=S)N(CCCN2CCC(C)CC2)Cc2ccco2)cc1`, for which the binding response (% of control) is 107%.

Consider `CN1C(=O)/C(=C/c2ccc(C(=O)NC3CCCC3)cc2)Oc2ccccc21`, for which the binding response (% of control) was 99%.

In the case of `Cc1ccc(OCC(=O)OC(C)CN(C)Cc2ccccc2)cc1` (stereo not drawn), the binding response (% of control) is 94%.

In the case of `C#CCOCCOCCOCCNc1nc(N2CCN(C(=O)[C@H](C(C)C)n3cc(CCO)nn3)CC2)nc(N2CCN(C(=O)[C@H](C(C)C)n3cc(CCO)nn3)CC2)n1`, the binding response (% of control) was 97%.

Take `O=C(CN1CCN(S(=O)(=O)c2cc(Cl)ccc2Cl)CC1)c1ccc(O)c(O)c1`: the binding response (% of control) is 97%.

Turning to `COc1ccccc1C1=CC(=O)CCC1`, the binding response (% of control) was 98%.

Consider `CS(=O)(=O)Nc1cccc(C2=NN(S(=O)(=O)c3ccccc3)C(c3cccs3)C2)c1` (stereo not drawn), for which the binding response (% of control) was 94%.

For the molecule `CCN(CC)C(=O)CC(c1ccc2c(c1)OCO2)c1c(OC)cc(OC)c2c(-c3ccccc3)cc(=O)oc12` (stereo not drawn), the binding response (% of control) is 143% (active).

As for `Fc1ccccc1/C=N/Nc1cc(N2CCCCC2)ncn1`, the binding response (% of control) is 108%.

`Cc1ccc(Sc2cc(C(=O)c3ccccc3C(=O)O)ccc2[N+](=O)[O-])cc1`: the binding response (% of control) is 95%.

Consider `Cc1cc([N+](=O)[O-])ccc1NC(=O)c1ccc(NC(=O)C(C)C)cc1`, for which the binding response (% of control) was 101%.

For the molecule `CC(C)C(C)NC(=O)COc1ncnc2ccccc12` (stereo not drawn), the binding response (% of control) is 105%.

Turning to `Oc1c(C=Nc2cccc3nsnc23)ccc2ccccc12`, the binding response (% of control) is 31% [inhibitor] (active).

`CC(C)CCn1cnc2c1c(=O)n(CC(=O)NC(N)=O)c(=O)n2Cc1ccccc1`: the binding response (% of control) was 99%.

As to `CCCCOc1ccc(C(=O)NN2CCN(C)CC2)cc1`, the binding response (% of control) was 99%.

As to `Cc1cc(-c2ccc(C)c(S(=O)(=O)NCCCN(Cc3ccccc3)C(C)C)c2)on1`, the binding response (% of control) is 108%.

`N=c1c2c(-c3ccccc3)c(-c3ccccc3)n(Cc3ccccc3)c2ncn1CCCO`: the binding response (% of control) was 155% (active).

For `C[C@H]1CC[C@]2(O[C@@H](CCO)C[C@@H](O)[C@@H]2O)O1`, the binding response (% of control) is 97%.

Take `COc1ccc(C2CC(c3cccs3)=NN2c2nc(C)c(C(C)=O)s2)cc1OC` (stereo not drawn): the binding response (% of control) was 63% [inhibitor] (active).

For the molecule `CC(NC(=O)C1CCCN(S(=O)(=O)c2ccc(-n3cnnn3)cc2)C1)c1ccc(F)cc1` (stereo not drawn), the binding response (% of control) was 108%.

As to `CSc1ccccc1NC(=O)c1ccc2c(c1)CCN2S(C)(=O)=O`, the binding response (% of control) is 106%.

For the molecule `O=C(Nc1cnn(Cc2ccc(Cl)cc2)c1)C1CCCC1`, the binding response (% of control) is 110%.

On to `COc1ccc(SC[C@H](Cc2ccccc2)N2CCN(CCc3ccccc3)CCC2=O)cc1`, for which the binding response (% of control) was 158% (active).

With `COC(C[C@@H]1O[C@@H]1C(=O)[C@@H](C)OCc1ccccc1)OC`, the binding response (% of control) is 97%.

Take `OC(COc1cccc2ccccc12)CN1CCN(c2ccccn2)CC1` (stereo not drawn): the binding response (% of control) is 105%.

For the molecule `Cc1cc(-c2csc(N)n2)c(C)n1-c1ccccc1`, the binding response (% of control) was -9% (active).

On to `Cc1ccc2c(c1)C1CN(C)CCC1N2S(=O)(=O)c1ccc(Oc2ccc([N+](=O)[O-])cc2)cc1` (stereo not drawn), for which the binding response (% of control) is 201% (active).

For `CCn1c(=N)n(CC(=O)c2cccc(OC)c2)c2ccccc21`, the binding response (% of control) is 96%.

Take `O=C(NCc1ccncc1)NC12CC3CC(CC(C3)C1)C2`: the binding response (% of control) is 87%.

As to `OC(CNCC1CCCO1)Cn1c2ccc(Br)cc2c2cc(Br)ccc21` (stereo not drawn), the binding response (% of control) is 141% (active).
